Results as given in PubChem BioAssay (NCATS).
Active and inactive are the calls of the source. The rule behind the calls is not given here.

Assays:
[1] = Immunotoxin (HA22) sensitization/mitigation study. Vehicle arm (PBS) (AID 1159510); conditions: cancer cells viability with PBS vehicle (HA22 study); series mostly up to 46.1 µM
[2] = Immunotoxin (SS1P) sensitization/mitigation study. Vehicle arm (DMEM) (AID 1159513); conditions: cell viability with vehicle (DMEM); series mostly up to 46.1 µM
Potency is the fitted concentration of half-maximal effect.

SMILES | Potency [1] | Potency [2]
CC(C)(C)c1[nH]cnc1C=c1[nH]c(=O)c(=Cc2ccccc2)[nH]c1=O | 0.0074 µM (active) | 0.0118 µM (active)
Cn1cc(-c2ccc3nnc(C(F)(F)c4ccc5ncccc5c4)n3n2)cn1 | inactive | inactive
CCOc1ccn(-c2ccc(F)cc2)c(=O)c1C(=O)Nc1ccc(Oc2ccnc(N)c2Cl)c(F)c1 | 18.7 µM (active) | 23.5 µM (active)
CC(C)C[C@@H](C(=O)N[C@H](C(=O)OC1CCCC1)c1ccccc1)[C@H](O)C(=O)NO | 23.5 µM (active) | 16.6 µM (active)
O=C(Nc1ccc(OC(F)(F)F)cc1)c1sccc1NCc1ccnc2ccccc12 | 18.7 µM (active) | 18.7 µM (active)
CN([C@@H](Cc1ccc(OS(=O)(=O)c2cccc3cnccc23)cc1)C(=O)N1CCN(c2ccccc2)CC1)S(=O)(=O)c1cccc2cnccc12 | inactive | inactive
CNc1nccc(-c2cccnc2Oc2cc(C(=O)Nc3cccc(C(F)(F)F)c3)ccc2C)n1 | 14.8 µM (active) | 23.5 µM (active)
CC(C)(C)c1cnc(CSc2cnc(NC(=O)C3CCNCC3)s2)o1 | 0.0332 µM (active) | 0.0526 µM (active)
C=C1C(=CC=C2CCC[C@]3(C)[C@@H]([C@H](C)C=C[C@H](C)C(C)C)CC[C@@H]23)C[C@@H](O)C[C@@H]1O | 20.9 µM (active) | inactive
Cc1ccnc(NS(=O)(=O)c2ccc(NC(=O)Nc3ccc(S(=O)(=O)Nc4nccc(C)n4)cc3)cc2)n1 | 16.6 µM (active) | 18.7 µM (active)
CC(C)c1ccccc1Cc1cc(C(=O)Nc2ccc(S(=O)(=O)c3ccccc3C(C)(C)C)cc2)c(O)c(O)c1O | 0.743 µM (active) | 3.72 µM (active)
COc1nc(C)cnc1NS(=O)(=O)c1cccnc1-c1ccc(-c2nnco2)cc1 | inactive | inactive
C[C@@]12O[C@@H](C[C@]1(O)CO)n1c3ccccc3c3c4c(c5c6ccccc6n2c5c31)CNC4=O | 0.209 µM (active) | 0.0296 µM (active)
CCOC(=O)C(C)Oc1cccc2c(=O)n(CC(=O)Nc3ccc4c(c3)OCCO4)ccc12 (configuration not stated) | inactive | inactive
CC[C@H](CO)Nc1nc(NCc2ccccc2)c2ncn(C(C)C)c2n1 | 20.9 µM (active) | 23.5 µM (active)
O=S(=O)(N=Cc1c(O)ccc2ccccc12)c1cccs1 | 16.6 µM (active) | inactive

SMILES | Potency [1] | Potency [2]
COc1cc2c(Oc3ccc(NC(=O)C4(C(=O)Nc5ccc(F)cc5)CC4)cc3F)ccnc2cc1OCCCN1CCOCC1 | 16.6 µM (active) | 16.6 µM (active)
S=C(NCc1ccc2c(c1)OCO2)N1CCN(c2ncnc3c2oc2ccccc23)CC1 | 18.7 µM (active) | 0.372 µM (active)
OC[C@H]1O[C@@H](n2cnc3c2NC=NC[C@@H]3O)C[C@H]1O | inactive | inactive
CC(C)(C)c1cc(C(=O)O)c(NC(=O)Nc2ccc3[nH]ncc3c2)s1 | inactive | inactive
CCOC(=O)C1=C[C@@]2(CC)CCCN3CCc4c(n1c1ccccc41)[C@H]32 | inactive | inactive
CC1(C)Cc2c(-c3ccccc3)c(-c3ccc(Cl)cc3)c(CC(=O)O)n2C1 | 18.7 µM (active) | 16.6 µM (active)
Cc1[nH]c2ccccc2c1CCNCc1ccc(C=CC(=O)NO)cc1 | 0.0105 µM (active) | 0.0296 µM (active)
Cc1cc(SCc2sc(-c3ccc(C(F)(F)F)cc3)nc2C)ccc1OCC(=O)O | inactive | inactive
CCOc1ccc(Nc2nc(-c3c(C)nc4ccccn34)cs2)cc1 | 0.0105 µM (active) | 0.0059 µM (active)
O=C(O)CCC1CCC(c2cc(F)ccc2F)(S(=O)(=O)c2ccc(Cl)cc2)CC1 (configuration not stated) | inactive | inactive
Cc1c(CN2CCN(C(=O)C(C)C)CC2)sc2c(N3CCOCC3)nc(-c3cnc(N)nc3)nc12 | 0.0935 µM (active) | 0.0469 µM (active)
CCCCCCCCCCCCCCCCCCOP(=O)([O-])OC1CC[N+](C)(C)CC1 | inactive | inactive
COc1cc(Nc2ncc(F)c(Nc3ccc4c(n3)NC(=O)C(C)(C)O4)n2)cc(OC)c1OC | 18.7 µM (active) | 16.6 µM (active)
c1ccc2c(CCNc3ccc(Nc4ccncc4)cc3)c[nH]c2c1 | 1.87 µM (active) | 20.9 µM (active)
CN1CCC(CNc2ccc3ncc(-c4cccc(OC(F)(F)F)c4)n3n2)CC1 | 20.9 µM (active) | 16.6 µM (active)
